From PubChem BioAssay (NCATS) come the findings set out here.

Results filed as inconclusive are left out. A number with no mark means an inactive call. Active and inactive are the calls of the source. Calls come from the whole dose curve; as a rule, active = well fitted curve in the direction sought with a large enough effect; inconclusive = small, poorly fitted or top-dose-only effect, or another doubt; inactive = no such curve, though single readings can be large; an effect the other way counts as inactive or inconclusive.

Test [1] deals with Rap guanine nucleotide exchange factor 3 (Homo sapiens) (UniProt O95398). Description: Confirmatory qHTS for agonist of cAMP-regulated guanine nucleotide exchange factor 3 (EPAC1) (AID 1645881).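 Note: EPAC1 catalysed release of BODIPY-GDP from Rap1B seen as fluorescence loss; 100% = effect of cAMP agonist control; nearly all actives have a fitted effect of over 75% in size.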
Test [2] has as its target Rap guanine nucleotide exchange factor 4 (Homo sapiens) (UniProt Q8WZA2). Nature of the test: Confirmatory qHTS for agonist of cAMP-regulated guanine nucleotide exchange factor 4 (EPAC2) (AID 1645884).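 Note: nucleotide exchange releases bodipy-GDP from Rap1 and this lowers its fluorescence; % is set by controls: 0 for no effect and ±100 for the full control effect; nearly all actives have a fitted effect of over 65% in size.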
Test [3] shares this target. Nature of the test: Confirmatory qHTS for antagonist of cAMP-regulated guanine nucleotide exchange factor 4 (EPAC2) (AID 1645885). For activity change, negative = inhibition: % is set by controls: 0 for no effect and ±100 for the full control effect. Note: nearly all actives have a fitted effect of over 25% in size. Note: potency is the fitted concentration of half-maximal effect.
The target in test [4] is Rap guanine nucleotide exchange factor 3 (Homo sapiens) (UniProt O95398). Nature of the test: Counterscreen qHTS for antagonist of cAMP-regulated guanine nucleotide exchange factor 3 (EPAC1) (AID 1645888).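 Note: fluorescence loss as bound BODIPY-GDP is released from Rap1B; % of control where 0% means no effect.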 The gist of the method:
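Measured: fluorescence of BODIPY-GDP bound to Rap1B, which falls as exchange proceeds. Conditions include 50 uM competing GDP, 5 and 30 min reads, and a later cAMP challenge for antagonist detection.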

Chain of Rap guanine nucleotide exchange factor 3 (Homo sapiens) (O95398 whole entry, looked up): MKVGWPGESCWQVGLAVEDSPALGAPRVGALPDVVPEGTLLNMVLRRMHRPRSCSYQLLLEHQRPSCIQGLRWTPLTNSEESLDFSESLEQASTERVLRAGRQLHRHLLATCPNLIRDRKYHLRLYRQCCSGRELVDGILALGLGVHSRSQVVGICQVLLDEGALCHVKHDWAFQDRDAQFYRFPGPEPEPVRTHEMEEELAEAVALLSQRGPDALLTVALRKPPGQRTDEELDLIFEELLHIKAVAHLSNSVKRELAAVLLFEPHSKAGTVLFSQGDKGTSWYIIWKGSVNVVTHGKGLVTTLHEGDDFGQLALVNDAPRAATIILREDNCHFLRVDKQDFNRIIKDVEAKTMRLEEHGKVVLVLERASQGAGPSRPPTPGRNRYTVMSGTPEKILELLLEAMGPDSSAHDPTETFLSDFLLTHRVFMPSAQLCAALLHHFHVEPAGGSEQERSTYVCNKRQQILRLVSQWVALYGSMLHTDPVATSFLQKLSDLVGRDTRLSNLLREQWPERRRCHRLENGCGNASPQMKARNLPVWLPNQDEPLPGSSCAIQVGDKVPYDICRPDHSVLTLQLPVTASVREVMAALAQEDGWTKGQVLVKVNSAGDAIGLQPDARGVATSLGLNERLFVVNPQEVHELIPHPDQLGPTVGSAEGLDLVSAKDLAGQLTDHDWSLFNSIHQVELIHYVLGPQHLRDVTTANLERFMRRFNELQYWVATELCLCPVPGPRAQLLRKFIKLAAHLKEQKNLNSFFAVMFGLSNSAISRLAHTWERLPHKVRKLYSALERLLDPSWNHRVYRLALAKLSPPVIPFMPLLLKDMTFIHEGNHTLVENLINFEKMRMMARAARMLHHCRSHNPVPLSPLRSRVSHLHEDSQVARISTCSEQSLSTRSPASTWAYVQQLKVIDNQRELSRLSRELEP
Chain of Rap guanine nucleotide exchange factor 4 (Homo sapiens) (Q8WZA2 whole entry, looked up): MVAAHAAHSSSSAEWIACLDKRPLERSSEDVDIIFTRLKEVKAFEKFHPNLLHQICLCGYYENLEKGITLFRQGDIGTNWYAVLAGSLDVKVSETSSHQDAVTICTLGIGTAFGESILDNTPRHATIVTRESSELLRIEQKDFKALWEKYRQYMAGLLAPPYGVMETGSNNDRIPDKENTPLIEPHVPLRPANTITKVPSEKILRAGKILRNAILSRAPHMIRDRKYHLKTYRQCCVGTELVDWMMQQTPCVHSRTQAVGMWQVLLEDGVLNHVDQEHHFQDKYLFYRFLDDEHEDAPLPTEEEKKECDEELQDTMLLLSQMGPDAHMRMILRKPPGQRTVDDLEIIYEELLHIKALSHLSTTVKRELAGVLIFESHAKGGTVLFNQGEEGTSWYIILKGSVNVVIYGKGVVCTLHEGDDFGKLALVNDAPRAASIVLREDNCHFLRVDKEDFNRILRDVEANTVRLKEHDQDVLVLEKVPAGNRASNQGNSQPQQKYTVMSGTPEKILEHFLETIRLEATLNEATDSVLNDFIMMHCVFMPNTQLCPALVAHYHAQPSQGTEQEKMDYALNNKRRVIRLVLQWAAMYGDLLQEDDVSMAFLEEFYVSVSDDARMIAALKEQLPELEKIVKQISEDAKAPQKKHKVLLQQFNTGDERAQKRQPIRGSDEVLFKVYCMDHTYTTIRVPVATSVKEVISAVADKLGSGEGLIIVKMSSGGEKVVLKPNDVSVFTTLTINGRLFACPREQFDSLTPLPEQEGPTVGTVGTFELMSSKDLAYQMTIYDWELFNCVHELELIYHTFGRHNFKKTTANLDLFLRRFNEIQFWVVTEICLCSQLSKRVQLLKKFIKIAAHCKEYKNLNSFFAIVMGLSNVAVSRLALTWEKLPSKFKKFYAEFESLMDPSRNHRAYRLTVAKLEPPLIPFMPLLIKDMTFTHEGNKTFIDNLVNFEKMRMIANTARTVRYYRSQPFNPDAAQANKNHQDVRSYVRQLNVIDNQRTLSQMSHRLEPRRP

For `COc1cc(NC(=O)c2cccc([N+](=O)[O-])c2)ccc1NC(=O)c1ccco1`, the Potency result in test [1], in test [2], in test [3] and in test [4] was “inactive” in each case.
Regarding `Cc1[nH]n(-c2ccccc2)c(=O)c1C=Nc1ccc(S(=O)(=O)N=C(N)N)cc1`, the Potency entry in test [1], in test [2], in test [3] and in test [4] was “inactive” each time.
Take `CC1=C(C(=O)Nc2ccccc2)C(c2ccc[nH]2)n2ncnc2N1` (centres undefined): the Potency entry in test [1], in test [2], in test [3] and in test [4] was “inactive” each time.
In the case of `Cc1cccc(C(=O)OCC(=O)c2ccc(CC(=O)N3CCOCC3)s2)c1C`, the Potency result in test [1], in test [2], in test [3] and in test [4] was “inactive” each time.
In the case of `O=C(OCC1OC(n2ncc(=O)[nH]c2=O)C(OC(=O)c2ccccc2)C1OC(=O)c1ccccc1)c1ccccc1` (centres undefined), the Potency result in test [1] and in test [3] was “inactive” in each case. For the same molecule, the activation in test [2] is 0.888% [at 17.1 µM, percent relative to cAMP agonist control]. Moreover, the activity change, negative = inhibition in test [4] is -8.49% [at 30.8 µM].
As to `Cc1ccc(C)c(Cn2c(C3CC(=O)N(c4ccccc4C)C3)nc3ccccc32)c1` (centres undefined), the Potency entry in test [1], in test [2], in test [3] and in test [4] was “inactive” each time.
Regarding `Cc1cccc(Nc2nnc(SC/C(O)=C(\C#N)c3nc4ccccc4[nH]3)s2)c1`, the Potency entry in test [1], in test [2], in test [3] and in test [4] was “inactive” throughout.
As for `CC(C)Nc1nc(NC(C)C)nc(OCCOC(=O)c2ccccc2)n1`, the Potency entry in test [1], in test [2], in test [3] and in test [4] was “inactive” in each case.
As to `C[C@@]12C(=O)Nc3cc(F)ccc3C(=O)N1[C@H]1c3cc(Br)ccc3OC[C@@H]1[C@@H]2c1ccccc1`, the Potency result in test [1], in test [2], in test [3] and in test [4] was “inactive” throughout.
On to `COc1ccc(-c2cc(C(F)(F)F)c3c(n2)sc2c(O)cc(=O)[nH]c23)c(OC)c1`, for which the Potency result in test [1], in test [2], in test [3] and in test [4] was “inactive” throughout.
Regarding `COc1ccc2c(c1)Cc1sc(NC(=O)c3ccccc3C)nc1-2`, the Potency entry in test [1], in test [2], in test [3] and in test [4] was “inactive” each time.
Regarding `N=C1/C(=C\c2ccc(-c3cccc(Cl)c3)o2)C(=O)N=C2SC=C(c3ccccc3)N12`, the Potency entry in test [1], in test [2], in test [3] and in test [4] was “inactive” throughout.
For the molecule `CC(NS(=O)(=O)OCC(Cl)(Cl)Cl)c1ccc(Br)cc1` (centres undefined), the Potency result in test [1], in test [2], in test [3] and in test [4] was “inactive” each time.
Regarding `O=C(O)c1ccc(/C=N/NC(=O)c2cc(-c3ccc4c5c(cccc35)CC4)n[nH]2)cc1`, the Potency result in test [1], in test [2], in test [3] and in test [4] was “inactive” throughout.
With `Oc1ccc(NCc2ccc(OCc3ccccc3Cl)cc2)cc1`, the Potency result in test [1], in test [2], in test [3] and in test [4] was “inactive” each time.
As to `O=S(=O)(Nc1nc2ccc(Cl)cc2s1)c1cccs1`, the Potency result in test [1] and in test [3] was “inactive” each time. Besides, the activation in test [2] is 0% [at 17.1 µM, percent relative to cAMP agonist control]. Also, the activity change, negative = inhibition in test [4] is -17.1% [at 30.8 µM].
On to `O=C1Cc2ccccc2C(=O)N1`, for which the Potency result in test [1], in test [2], in test [3] and in test [4] was “inactive” each time.
Regarding `Clc1ccc(C(c2ccccc2)c2c[nH]c3ccccc23)s1` (centres undefined), the Potency entry in test [1], in test [2], in test [3] and in test [4] was “inactive” each time.
As to `O=C(/C=C/c1ccc(-c2ccccc2[N+](=O)[O-])o1)c1ccco1`, the Potency result in test [1] and in test [3] was “inactive” each time. Further, the activation in test [2] is 7.95% [at 17.1 µM, percent relative to cAMP agonist control]. Besides, the activity change, negative = inhibition in test [4] is 9.73% [at 30.8 µM].
On to `CCSc1nc2c([nH]c3ccccc32)c(=O)n1-c1cccc(OC)c1`, for which the Potency result in test [1], in test [2], in test [3] and in test [4] was “inactive” in each case.
On to `Cc1cccc(NC(=O)CN2C(=O)S/C(=C\c3cccn3-c3cccc(C(=O)O)c3)C2=O)c1`, for which the Potency result in test [1], in test [2], in test [3] and in test [4] was “inactive” each time.
As to `Cc1ccc(OCC(=O)Nc2ccc(C)c(S(=O)(=O)N3CCCCCC3)c2)c([N+](=O)[O-])n1`, the Potency entry in test [1], in test [2], in test [3] and in test [4] was “inactive” in each case.
For `CCn1c(SCC(=O)N/N=C/C=C/c2ccco2)nnc1-c1ccccc1`, the Potency result in test [1], in test [2], in test [3] and in test [4] was “inactive” in each case.
With `COc1ccc(NC(=S)N(CCCN2CCOCC2)C(C)c2cc3cccc(OC)c3o2)cc1` (centres undefined), the Potency entry in test [1], in test [2], in test [3] and in test [4] was “inactive” in each case.
With `Cc1ccc(Cl)cc1N1CCN(C(=O)c2ccc(C)c(-n3c(C)nc4cccnc43)c2)CC1`, the Potency entry in test [1], in test [2] and in test [4] was “inactive” in each case. In addition, the outcome in test [3] is “inactive [at 12.7 µM]”.
Regarding `N#Cc1c(NC(=O)CSc2ncnc3sccc23)oc(-c2ccco2)c1-c1ccco1`, the Potency result in test [1], in test [2] and in test [4] was “inactive” each time. For the same molecule, in test [3], the Potency was 84.9 µM (active).
